# The supplement of paper PMC11482750
# ± gives the standard deviation of the averaged measurements.
# Columns and labels:
# Experiment in all cases: control-subtracted net OSN firing rate; higher = stronger neuronal activation
# Settings in all cases: odorant dilution (vol/vol): 1/100
# allyl isothiocyanate = compound: C=CCN=C=S [allyl isothiocyanate]
# Method in brief: (§1)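 Responses come from single sensillum recordings of palp or antennal olfactory sensory neurons in 1–5-day-old fed female Scaptomyza species or D. melanogaster wild-type, mutant or at1 empty-neuron lines with Or42a homologs. Stimuli were 1 s pulses of odorant at 1:100 vol/vol in mineral oil or dimethyl sulfoxide into 16 ml/min filtered air. Spikes from 0.2 s after onset, counted over 0.5 s, were background-subtracted, doubled, solvent-corrected and averaged over replicates.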
# isobutyl isothiocyanate = compound: CC(C)CN=C=S [isobutyl isothiocyanate]
# Method in brief: as §1
# sec-butyl isothiocyanate = compound: CCC(C)N=C=S [sec-butyl isothiocyanate]
# Method in brief: as §1
# cinnamaldehyde = compound: O=C/C=C/c1ccccc1 [cinnamaldehyde]
# Method in brief: as §1
# phenethyl isothiocyanate = compound: S=C=NCCc1ccccc1 [phenethyl isothiocyanate]
# Method in brief: as §1
# butyl isothiocyanate = compound: CCCCN=C=S [butyl isothiocyanate]
# Method in brief: as §1
Target,control-subtracted net OSN firing rate (allyl isothiocyanate),control-subtracted net OSN firing rate (isobutyl isothiocyanate),control-subtracted net OSN firing rate (sec-butyl isothiocyanate),control-subtracted net OSN firing rate (cinnamaldehyde),control-subtracted net OSN firing rate (phenethyl isothiocyanate),control-subtracted net OSN firing rate (butyl isothiocyanate)
Canton-S (D. melanogaster) pb2a,1.69 ± 6.9 spikes/s,1.43 ± 7.3 spikes/s,5.43 ± 6.9 spikes/s,4.29 ± 8.4 spikes/s,0 ± 5 spikes/s,
S. montana pb2b-like,2 ± 4.2 spikes/s,3.67 ± 5.3 spikes/s,4.33 ± 6.2 spikes/s,6.67 ± 12 spikes/s,-4.33 ± 4.8 spikes/s,
"Or67dGal4, UAS-Sfla Or42a3 at1",127 ± 27 spikes/s,77.7 ± 25 spikes/s,29.4 ± 17 spikes/s,,,
Canton-S (D. melanogaster) pb3a,7.56 ± 4.9 spikes/s,1.5 ± 6 spikes/s,3.67 ± 8 spikes/s,0 ± 8.4 spikes/s,1.17 ± 5.8 spikes/s,
S. hsui pb1b-like,-15 ± 6.4 spikes/s,-3.33 ± 8.7 spikes/s,4.33 ± 7.4 spikes/s,6 ± 16 spikes/s,-3 ± 7.1 spikes/s,
S. montana pb3a-like,9.67 ± 6.5 spikes/s,5 ± 8.5 spikes/s,1 ± 7.9 spikes/s,-2.67 ± 16 spikes/s,2.33 ± 10 spikes/s,
Canton-S (D. melanogaster) pb1a,134 ± 36 spikes/s,0.222 ± 8.7 spikes/s,3.56 ± 4.9 spikes/s,7.11 ± 7.2 spikes/s,2 ± 9.3 spikes/s,
S. flava pb3a-like,6 ± 8.3 spikes/s,4.67 ± 6.8 spikes/s,0.333 ± 11 spikes/s,-2 ± 10 spikes/s,3.33 ± 9.1 spikes/s,
S. pallida pb2a-like,9 ± 9.5 spikes/s,5.33 ± 6.4 spikes/s,10.7 ± 9.5 spikes/s,6.67 ± 4.8 spikes/s,3.67 ± 4.6 spikes/s,
S. flava pb1a-like,123 ± 14 spikes/s,107 ± 32 spikes/s,30.3 ± 26 spikes/s,16.7 ± 17 spikes/s,-4 ± 3.8 spikes/s,
S. pallida pb2b-like,2.33 ± 5.3 spikes/s,6 ± 4 spikes/s,8.33 ± 3.4 spikes/s,8.33 ± 7.4 spikes/s,4.33 ± 5.8 spikes/s,
S. montana pb1b-like,-19 ± 14 spikes/s,-18 ± 11 spikes/s,-8.33 ± 9.7 spikes/s,4 ± 5.4 spikes/s,3.67 ± 2.9 spikes/s,
S. flava pb2a-like,-1.67 ± 6.9 spikes/s,0.667 ± 5.8 spikes/s,3 ± 7.8 spikes/s,0 ± 6.2 spikes/s,-0.667 ± 5.8 spikes/s,-3 ± 8.9 spikes/s
S. montana pb1a-like,126 ± 16 spikes/s,110 ± 18 spikes/s,48.3 ± 20 spikes/s,17 ± 9 spikes/s,4.67 ± 7.9 spikes/s,
"Or67dGal4, UAS-Sfla Or42a4 at1",131 ± 22 spikes/s,87 ± 27 spikes/s,29.7 ± 21 spikes/s,,,
S. pallida pb3b-like,-5.67 ± 14 spikes/s,-4 ± 7.9 spikes/s,5.33 ± 17 spikes/s,-6.67 ± 18 spikes/s,-5.67 ± 15 spikes/s,
S. montana pb3b-like,3 ± 7.9 spikes/s,-0.667 ± 7.8 spikes/s,3.67 ± 6.9 spikes/s,-1.67 ± 8.2 spikes/s,-2.33 ± 8.7 spikes/s,
S. flava pb1b-like,-21 ± 16 spikes/s,-26.3 ± 24 spikes/s,-2.33 ± 32 spikes/s,1.33 ± 17 spikes/s,3 ± 8.8 spikes/s,

Target,control-subtracted net OSN firing rate (allyl isothiocyanate),control-subtracted net OSN firing rate (isobutyl isothiocyanate),control-subtracted net OSN firing rate (sec-butyl isothiocyanate),control-subtracted net OSN firing rate (cinnamaldehyde),control-subtracted net OSN firing rate (phenethyl isothiocyanate),control-subtracted net OSN firing rate (butyl isothiocyanate)
S. pallida pb1a-like,109 ± 21 spikes/s,26 ± 12 spikes/s,17.3 ± 13 spikes/s,19.3 ± 13 spikes/s,3 ± 4.3 spikes/s,
S. pallida pb3a-like,-6.33 ± 7 spikes/s,-5.67 ± 5.8 spikes/s,-5 ± 14 spikes/s,1 ± 8.3 spikes/s,-4.33 ± 8.1 spikes/s,
Canton-S (D. melanogaster) pb2b,-1.54 ± 9 spikes/s,-0.286 ± 8.4 spikes/s,0.571 ± 8.4 spikes/s,5.14 ± 12 spikes/s,-1.14 ± 8.4 spikes/s,
S. hsui pb2b-like,0.667 ± 4.1 spikes/s,7 ± 8.2 spikes/s,5.33 ± 6.3 spikes/s,11 ± 9.8 spikes/s,-0.333 ± 6 spikes/s,
S. flava pb3b-like,2 ± 14 spikes/s,-3.67 ± 24 spikes/s,-3.33 ± 16 spikes/s,4.33 ± 16 spikes/s,1.33 ± 4.3 spikes/s,
Canton-S (D. melanogaster) pb3b,-3.33 ± 8.2 spikes/s,-1.5 ± 9.8 spikes/s,1.33 ± 7 spikes/s,-1.67 ± 8.6 spikes/s,0 ± 11 spikes/s,
S. montana pb2a-like,0.667 ± 4.1 spikes/s,1.67 ± 4.5 spikes/s,3 ± 10 spikes/s,13.7 ± 10 spikes/s,2.67 ± 4.3 spikes/s,
S. flava pb2b-like,-0.333 ± 12 spikes/s,-4.33 ± 14 spikes/s,-0.333 ± 6.4 spikes/s,-1.33 ± 7.1 spikes/s,4 ± 15 spikes/s,
"Or67dGal4, UAS-Sfla Or42a2 at1",39.7 ± 29 spikes/s,-2 ± 3.1 spikes/s,-1.71 ± 6.6 spikes/s,,,
S. hsui pb3a-like,0 ± 12 spikes/s,-4.33 ± 7.9 spikes/s,-2 ± 10 spikes/s,6.33 ± 9.9 spikes/s,-4.67 ± 13 spikes/s,
"Or67dGal4, UAS-Dmel Or42a at1",94.3 ± 58 spikes/s,5.33 ± 7.7 spikes/s,4.33 ± 11 spikes/s,,,
"Or67dGal4, UAS-Spal Or42a at1",201 ± 39 spikes/s,42.2 ± 14 spikes/s,22.8 ± 9.7 spikes/s,,,
Canton-S (D. melanogaster) pb1b,-8.93 ± 11 spikes/s,1.33 ± 9.2 spikes/s,-0.667 ± 9.4 spikes/s,2.67 ± 9.5 spikes/s,-4.44 ± 6.8 spikes/s,
S. hsui pb3b-like,-2.67 ± 4.5 spikes/s,-1.33 ± 3.9 spikes/s,-3 ± 1.7 spikes/s,2.67 ± 15 spikes/s,-3 ± 5.8 spikes/s,
S. hsui pb1a-like,124 ± 17 spikes/s,10 ± 5.1 spikes/s,8.67 ± 7.3 spikes/s,12.7 ± 16 spikes/s,3.67 ± 8.9 spikes/s,
S. pallida pb1b-like,-11 ± 11 spikes/s,-8.67 ± 14 spikes/s,-1 ± 13 spikes/s,4.67 ± 8.6 spikes/s,-11 ± 11 spikes/s,
S. hsui pb2a-like,-2 ± 4.7 spikes/s,2 ± 7.3 spikes/s,2 ± 4.7 spikes/s,2.67 ± 8.2 spikes/s,0.333 ± 5 spikes/s,
